Measured values as given in PubChem BioAssay (EPA / NIEHS).
Calls of active or inactive are those of the source. The calls were made as follows: active = hit-call score of the fitted dose curve at least 0.9, where 1 is the maximum; inactive = score below 0.9.

How the values were obtained:
[1] = ATG_GRE_CIS: Attagene CIS-FACTORIAL HepG2 Assay for human Glucocorticoid Response Elements (GRE) (AID 2282947); settings: HepG2 GRE cis-reporter, Attagene multiplex mRNA; actives raise or lower the signal
Procedure, shortened: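 Fluorescence intensity of reporter-specific cDNA fragments, separated by capillary electrophoresis, provides the signal. Constructs carry cis-regulating promoters in transiently transfected HepG2 liver cells; 24 h incubation; fitting is bidirectional against DMSO.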

[2] = ATG_ISRE_CIS: Attagene CIS-FACTORIAL HepG2 Assay for human Interferon Regulatory Factor 1 (IRF1) binding to an Interferon-Stimulated Response Element (ISRE) (AID 2282948); settings: HepG2 ISRE cis-reporter (Attagene), mRNA transcription readout; actives raise or lower the signal
Procedure, shortened: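 Read-out: fluorescent RT-PCR products resolved by capillary electrophoresis, reporting endogenous transcription factor activity via ISRE-driven reporter mRNA in transfected HepG2 cells dosed for 24 h; gain or loss fitted relative to DMSO.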

[3] = ATG_M_32_CIS: Attagene CIS-FACTORIAL HepG2 Assay for M32 Transcription Factor (Internal Marker) (AID 2282949); settings: HepG2 Attagene cis-factorial M32 reporter, mRNA; actives raise or lower the signal;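 also: background control marker of the multiplexed CIS panel rather than a real target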
Procedure, shortened: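 HepG2 transfectants (cis-regulated reporter transcription units) dosed 24 h. Reporter mRNA by RT-PCR plus CE, analysed as gain or loss relative to DMSO.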

[4] = ATG_M_06_CIS: Attagene CIS-FACTORIAL HepG2 Assay for M06 Transcription Factor (Internal Marker) (AID 2282950); settings: HepG2 Attagene CIS-FACTORIAL M06 internal marker reporter; actives raise or lower the signal
Procedure, shortened: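 HepG2 liver cells, 24 h exposure. Reporter transcripts from transfected cis-element constructs quantified by RT-PCR/capillary electrophoresis fluorescence. Bidirectional curve fit against DMSO.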

[5] = biological target: Hypoxia-inducible factor 1-alpha (Homo sapiens) (UniProt Q16665); assay: ATG_HIF1a_CIS: Attagene CIS-FACTORIAL HepG2 Assay for human Hypoxia Inducible Factor 1 (HIF1A) (AID 2282951); settings: HepG2 Attagene cis-factorial HIF1a reporter transcription; actives raise or lower the signal
Procedure, shortened: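 Activity is fitted in both directions relative to DMSO. Reporter transcripts are read by RT-PCR, fluorescent primer extension and capillary electrophoresis after 24 h chemical treatment. The cells are HepG2 carrying transiently transfected cis-element-driven reporter units responding to endogenous factors.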

[6] = biological target: Hepatocyte nuclear factor 6 (Homo sapiens) (UniProt Q9UBC0); assay: ATG_HNF6_CIS: Attagene CIS-FACTORIAL HepG2 Assay for human Hepatocyte Nuclear Factor 6 (HNF6) (AID 2282952); settings: HepG2 Attagene cis-factorial HNF6 reporter transcription; actives raise or lower the signal
Procedure, shortened: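 Using cis-element reporters in HepG2 liver cells, the assay tracks endogenous factor-driven transcription 24 h post-dosing. Signal comes from 6-FAM-labelled, HpaI-digested RT-PCR fragments, with gain or loss scored against DMSO.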

[7] = ATG_MRE_CIS: Attagene CIS-FACTORIAL HepG2 Assay for human Metal Responsive Element (MRE) (AID 2282954); settings: HepG2 MRE cis-reporter transcription, Attagene multiplex; actives raise or lower the signal
Procedure, shortened: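 Measured here is mRNA induction from an MRE cis-element reporter in HepG2 after 24 h, quantified by fluorescence of labelled RT-PCR products on capillary electrophoresis; gain- and loss-of-signal fits use DMSO as baseline.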

[8] = ATG_PBREM_CIS: Attagene CIS-FACTORIAL HepG2 Assay for human Phenobarbital-responsive Enhancer Module (PBREM) (AID 2282955); settings: HepG2 PBREM cis-reporter, Attagene multiplexed transcription; actives raise or lower the signal
Procedure, shortened: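 Endogenous transcription factor activity was read from reporter transcripts in transiently transfected human HepG2 liver cells after 24 h dosing. RT-PCR products were fluorescently labelled, HpaI-cut and sized by capillary electrophoresis; activity fitted bidirectionally against DMSO baseline.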

[9] = ATG_PXRE_CIS: Attagene CIS-FACTORIAL HepG2 Assay for human Pregnane X Receptor Element (PXRE) (AID 2282957); settings: HepG2 Attagene CIS-FACTORIAL PXRE reporter, mRNA; actives raise or lower the signal
Procedure, shortened: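 Using HepG2 transfected with multiple reporter transcription units, endogenous factor-driven transcription was scored as reporter mRNA after 24 h exposure.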

[10] = ATG_PPRE_CIS: Attagene CIS-FACTORIAL HepG2 Assay for human Peroxisome Proliferator-activated Response Element (PPRE) (AID 2282958); settings: HepG2 PPRE cis-element reporter, Attagene transcription factor profiling; actives raise or lower the signal
Procedure, shortened: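 Endogenous PPRE-driven transcription is measured in HepG2 cells carrying transfected multi-reporter constructs. Reporter transcripts are quantified by RT-PCR, HpaI digestion and capillary electrophoresis 24 h after dosing. DMSO baseline, bidirectional fit.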

[11] = ATG_RORE_CIS: Attagene CIS-FACTORIAL HepG2 Assay for human RAR-related Orphan Receptor Element (RORE) (AID 2282959); settings: HepG2 Attagene cis-factorial RORE reporter, mRNA; actives raise or lower the signal
Procedure, shortened: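 RORE reporter transcripts reflecting endogenous factor activity were read after 24 h compound exposure of transfected HepG2 cells, using reverse transcription, PCR, fluorescent labelling and capillary electrophoresis sizing. Gain or loss fitted against DMSO.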

[12] = ATG_Sox_CIS: Attagene CIS-FACTORIAL HepG2 Assay for human SRY-box transcription factor (SOX) (AID 2282960); settings: HepG2 Attagene cis-factorial SOX reporter, mRNA; actives raise or lower the signal
Procedure, shortened: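 Reporter transcripts, measured by RT-PCR and capillary electrophoresis of labelled fragments, report endogenous SOX transcription factor activity. Transiently transfected human HepG2 cells receive chemical for 24 h; changes in either direction are fitted relative to DMSO.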

[13] = ATG_SREBP_CIS: Attagene CIS-FACTORIAL HepG2 Assay for human Sterol Regulatory Element Binding (SREBP) (AID 2282962); settings: HepG2 Attagene cis-factorial SREBP reporter, mRNA; actives raise or lower the signal
Procedure, shortened: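 Readout: fluorescent reporter-transcript peaks resolved by capillary electrophoresis after RT-PCR. Cells were human HepG2 carrying transfected cis-promoter reporter constructs, dosed for 24 h. Gain or loss of signal was fitted against DMSO controls.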

[14] = biological target: Signal transducer and activator of transcription 3 (Homo sapiens) (UniProt P40763); assay: ATG_STAT3_CIS: Attagene CIS-FACTORIAL HepG2 Assay for human Signal Transducer and Activator of Transcription 3 (STAT3) (AID 2282963); settings: HepG2, Attagene cis-factorial STAT3 reporter transcription; actives raise or lower the signal
Procedure, shortened: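 Fluorescence intensity of 6-FAM-labelled reporter fragments, separated by capillary electrophoresis after RT-PCR, gave the signal. Cells were HepG2 transfected with cis-element reporter units and treated 24 h; fitting was bidirectional relative to DMSO.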

[15] = ATG_TA_CIS: Attagene CIS-FACTORIAL HepG2 Assay for human TA Basal Promoter (AID 2282964); settings: HepG2 Attagene CIS-factorial TA basal promoter reporter; actives raise or lower the signal
Procedure, shortened: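 Fluorescence from labelled RT-PCR reporter fragments, separated by capillary electrophoresis, gives the signal. Cells: HepG2 transiently carrying multiple reporter units, 24 h chemical dosing. Gain or loss relative to DMSO.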

[16] = ATG_TCF_b_cat_CIS: Attagene CIS-FACTORIAL HepG2 Assay for human T-Cell-Factor with beta-catenin (TCF/b-cat) (AID 2282965); settings: HepG2 TCF/beta-catenin cis-reporter transcription, actives raise or lower the signal
Procedure, shortened: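 Cells of the HepG2 line carry transiently transfected reporter units whose promoters respond to endogenous factors. Twenty-four hours post-dosing, reporter mRNA induction is measured by fluorescent RT-PCR and capillary electrophoresis, with DMSO as baseline.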

[17] = biological target: Heat shock factor protein 1 (Homo sapiens) (UniProt Q00613); assay: ATG_HSE_CIS: Attagene CIS-FACTORIAL HepG2 Assay for human Heat Shock Transcription Factor 1 (HSE) (AID 2282953); settings: HepG2 HSE cis-reporter, Attagene RNA transcription; actives raise or lower the signal
Procedure, shortened: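 Endogenous transcription factor activity captured via cis-promoter reporter units transfected into HepG2; treatment lasted 24 h. Fluorescence intensity of reporter fragments analysed with bidirectional curve fitting, DMSO baseline.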

[18] = biological target: Transcription factor Sp1 (Homo sapiens) (UniProt P08047); assay: ATG_Sp1_CIS: Attagene CIS-FACTORIAL HepG2 Assay for human Specificity Protein 1 (Sp1) (AID 2282961); settings: HepG2 Sp1 cis-reporter transcription, actives raise or lower the signal
Procedure, shortened: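 Read-out is reporter transcript level, measured by RT-PCR and fluorescent capillary electrophoresis after 24 h chemical treatment. System: transiently transfected HepG2 cells reporting endogenous transcription factor activity; gain or loss fitted against DMSO baseline.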

[19] = biological target: Paired box protein Pax-6 (Homo sapiens) (UniProt P26367); assay: ATG_Pax6_CIS: Attagene CIS-FACTORIAL HepG2 Assay for human Paired Box 6 (PAX6) (AID 2282956); settings: HepG2 CIS-FACTORIAL PAX6 reporter transcription, RNA readout; actives raise or lower the signal
Procedure, shortened: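 Readout: reporter transcript fluorescence after RT-PCR and capillary electrophoresis. Cells: HepG2, transiently transfected with cis-regulated MRTUs. Exposure 24 h. Gain or loss of signal fitted bidirectionally relative to DMSO.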

Measured: AC50

Sequence of Hepatocyte nuclear factor 6 (Homo sapiens) (Q9UBC0 whole entry, looked up, the tested form may be a part): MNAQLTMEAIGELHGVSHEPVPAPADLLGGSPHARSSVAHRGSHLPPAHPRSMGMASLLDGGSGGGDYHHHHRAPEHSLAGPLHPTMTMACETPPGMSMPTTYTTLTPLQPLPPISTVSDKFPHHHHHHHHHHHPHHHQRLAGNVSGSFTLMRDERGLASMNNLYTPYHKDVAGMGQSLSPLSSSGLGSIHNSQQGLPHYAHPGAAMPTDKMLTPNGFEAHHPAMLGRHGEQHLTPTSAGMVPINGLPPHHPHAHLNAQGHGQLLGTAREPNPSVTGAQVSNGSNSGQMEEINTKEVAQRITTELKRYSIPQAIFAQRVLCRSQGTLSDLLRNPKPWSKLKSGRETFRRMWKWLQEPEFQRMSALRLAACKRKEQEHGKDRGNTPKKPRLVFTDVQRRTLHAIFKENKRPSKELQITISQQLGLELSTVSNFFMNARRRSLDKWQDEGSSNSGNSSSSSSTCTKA
Sequence of Hypoxia-inducible factor 1-alpha (Homo sapiens) (Q16665 whole entry, looked up): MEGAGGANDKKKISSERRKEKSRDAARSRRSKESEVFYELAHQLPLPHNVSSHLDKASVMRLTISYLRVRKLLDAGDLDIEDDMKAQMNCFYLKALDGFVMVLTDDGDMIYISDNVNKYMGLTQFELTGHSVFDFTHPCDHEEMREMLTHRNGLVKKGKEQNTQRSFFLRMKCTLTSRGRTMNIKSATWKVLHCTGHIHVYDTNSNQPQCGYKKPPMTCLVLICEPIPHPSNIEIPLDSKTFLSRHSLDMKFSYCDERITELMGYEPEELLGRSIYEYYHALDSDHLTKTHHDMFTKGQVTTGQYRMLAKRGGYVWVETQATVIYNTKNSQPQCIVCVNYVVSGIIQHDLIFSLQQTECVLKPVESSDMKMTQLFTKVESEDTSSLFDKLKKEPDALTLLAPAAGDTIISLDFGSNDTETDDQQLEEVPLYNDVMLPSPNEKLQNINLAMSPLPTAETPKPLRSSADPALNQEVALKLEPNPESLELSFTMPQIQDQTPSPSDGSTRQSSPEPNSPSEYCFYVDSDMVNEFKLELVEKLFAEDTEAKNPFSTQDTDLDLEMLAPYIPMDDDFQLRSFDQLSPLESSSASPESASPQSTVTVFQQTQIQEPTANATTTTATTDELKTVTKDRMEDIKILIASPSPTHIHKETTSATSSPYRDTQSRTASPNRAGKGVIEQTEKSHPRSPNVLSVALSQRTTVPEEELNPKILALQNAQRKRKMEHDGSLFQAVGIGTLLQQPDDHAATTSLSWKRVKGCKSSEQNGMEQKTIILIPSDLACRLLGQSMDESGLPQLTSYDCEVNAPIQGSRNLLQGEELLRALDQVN
Sequence of Signal transducer and activator of transcription 3 (Homo sapiens) (P40763 whole entry, looked up, the tested form may be a part): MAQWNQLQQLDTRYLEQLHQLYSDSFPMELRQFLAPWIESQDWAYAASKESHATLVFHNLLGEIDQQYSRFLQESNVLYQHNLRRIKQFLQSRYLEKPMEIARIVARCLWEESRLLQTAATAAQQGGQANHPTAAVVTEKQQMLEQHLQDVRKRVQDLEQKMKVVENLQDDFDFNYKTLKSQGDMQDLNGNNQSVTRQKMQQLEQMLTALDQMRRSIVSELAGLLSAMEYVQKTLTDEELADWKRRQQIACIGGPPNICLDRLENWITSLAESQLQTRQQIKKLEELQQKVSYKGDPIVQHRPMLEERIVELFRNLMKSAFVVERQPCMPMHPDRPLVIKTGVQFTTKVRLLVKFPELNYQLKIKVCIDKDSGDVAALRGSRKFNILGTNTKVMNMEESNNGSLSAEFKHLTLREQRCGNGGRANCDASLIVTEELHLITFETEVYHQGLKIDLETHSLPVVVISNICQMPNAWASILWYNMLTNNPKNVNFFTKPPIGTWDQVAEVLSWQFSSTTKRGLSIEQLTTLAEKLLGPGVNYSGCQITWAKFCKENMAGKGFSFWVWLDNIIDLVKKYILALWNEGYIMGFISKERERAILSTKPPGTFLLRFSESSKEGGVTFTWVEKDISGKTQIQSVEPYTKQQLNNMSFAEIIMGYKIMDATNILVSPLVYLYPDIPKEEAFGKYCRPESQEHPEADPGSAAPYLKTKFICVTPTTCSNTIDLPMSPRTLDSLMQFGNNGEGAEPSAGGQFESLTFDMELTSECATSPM
Sequence of Heat shock factor protein 1 (Homo sapiens) (Q00613 whole entry, looked up, the tested form may be a part): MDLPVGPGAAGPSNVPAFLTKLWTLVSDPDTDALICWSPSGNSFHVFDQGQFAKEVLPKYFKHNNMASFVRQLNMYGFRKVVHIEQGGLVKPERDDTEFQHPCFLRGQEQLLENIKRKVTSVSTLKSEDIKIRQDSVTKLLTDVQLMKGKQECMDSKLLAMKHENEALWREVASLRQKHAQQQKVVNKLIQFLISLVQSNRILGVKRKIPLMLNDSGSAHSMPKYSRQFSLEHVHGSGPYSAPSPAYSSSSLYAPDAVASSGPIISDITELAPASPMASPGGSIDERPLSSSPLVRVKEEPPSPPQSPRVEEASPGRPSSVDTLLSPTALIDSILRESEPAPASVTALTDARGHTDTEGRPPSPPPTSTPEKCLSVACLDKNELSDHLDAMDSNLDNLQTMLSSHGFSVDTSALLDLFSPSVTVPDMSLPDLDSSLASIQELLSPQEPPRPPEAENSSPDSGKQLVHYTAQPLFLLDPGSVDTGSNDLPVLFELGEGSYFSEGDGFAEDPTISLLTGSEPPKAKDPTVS
Sequence of Transcription factor Sp1 (Homo sapiens) (P08047 whole entry, looked up): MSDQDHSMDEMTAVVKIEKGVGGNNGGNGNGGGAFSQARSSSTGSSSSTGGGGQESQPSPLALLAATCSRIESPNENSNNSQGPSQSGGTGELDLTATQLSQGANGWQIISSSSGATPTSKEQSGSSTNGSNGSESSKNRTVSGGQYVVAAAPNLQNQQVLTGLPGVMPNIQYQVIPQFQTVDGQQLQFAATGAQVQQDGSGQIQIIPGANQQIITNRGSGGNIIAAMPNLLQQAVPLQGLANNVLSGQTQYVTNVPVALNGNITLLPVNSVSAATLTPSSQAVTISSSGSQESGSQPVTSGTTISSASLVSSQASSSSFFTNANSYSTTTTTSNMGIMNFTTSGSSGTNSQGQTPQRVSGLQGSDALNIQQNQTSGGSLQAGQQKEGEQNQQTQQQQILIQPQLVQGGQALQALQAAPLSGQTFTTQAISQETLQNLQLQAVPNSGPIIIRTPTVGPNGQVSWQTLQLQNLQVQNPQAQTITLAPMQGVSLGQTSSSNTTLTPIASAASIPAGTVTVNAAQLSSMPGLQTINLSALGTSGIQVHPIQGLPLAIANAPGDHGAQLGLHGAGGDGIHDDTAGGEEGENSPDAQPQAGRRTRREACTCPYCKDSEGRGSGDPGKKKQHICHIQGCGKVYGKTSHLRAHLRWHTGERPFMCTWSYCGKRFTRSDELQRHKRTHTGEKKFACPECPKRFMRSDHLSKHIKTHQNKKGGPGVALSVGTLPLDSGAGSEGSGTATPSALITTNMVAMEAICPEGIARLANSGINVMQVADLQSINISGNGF
Sequence of Paired box protein Pax-6 (Homo sapiens) (P26367 whole entry, looked up): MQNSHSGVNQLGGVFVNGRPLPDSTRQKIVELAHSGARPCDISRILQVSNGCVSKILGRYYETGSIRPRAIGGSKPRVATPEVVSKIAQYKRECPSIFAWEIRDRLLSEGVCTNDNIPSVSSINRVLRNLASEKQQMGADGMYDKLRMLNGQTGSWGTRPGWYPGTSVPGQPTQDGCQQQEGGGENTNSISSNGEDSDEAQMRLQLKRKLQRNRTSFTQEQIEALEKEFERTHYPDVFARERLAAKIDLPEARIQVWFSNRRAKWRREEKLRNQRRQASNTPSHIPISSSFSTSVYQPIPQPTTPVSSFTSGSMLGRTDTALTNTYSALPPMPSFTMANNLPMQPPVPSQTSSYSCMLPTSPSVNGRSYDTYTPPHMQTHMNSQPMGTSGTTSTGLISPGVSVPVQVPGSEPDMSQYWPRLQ

COP(=O)(OC)SCn1c(=O)oc2cc(Cl)cnc21
active: [9] 8.16 µM | [16] 10 µM
not listed: [17] | [18] | [19]
inactive: all other assays above

CCCOc1nn(C(=O)NS(=O)(=O)c2ccccc2C(=O)OC)c(=O)n1C
active: [9] 50 µM
not listed: [19]
inactive: all other assays above

Cc1nn(-c2cc(NS(C)(=O)=O)c(Cl)cc2Cl)c(=O)n1C(F)F
active: [9] 5.33 µM
not listed: [1] | [8] | [17] | [18] | [19]
inactive: all other assays above

CC1=NNC(=O)N(/N=C/c2cccnc2)C1
not listed: [1] | [6] | [8] | [17] | [18] | [19]
inactive: all other assays above

CC(=NC#N)N(C)Cc1ccc(Cl)nc1
active: [9] 64.9 µM
not listed: [1] | [6] | [8] | [18] | [19]
inactive: all other assays above

CNC(=O)ON=C(C)SC
not listed: [8] | [18]
inactive: all other assays above

CCCCN(CC)c1c([N+](=O)[O-])cc(C(F)(F)F)cc1[N+](=O)[O-]
active: [8] 14.9 µM | [9] 7.62 µM
not listed: [17] | [19]
inactive: all other assays above

CCc1cnc(C2=NC(C)(C(C)C)C(=O)N2)c(C(=O)O)c1 (stereo not given)
not listed: [6] | [17] | [18]
inactive: all other assays above
